This passage reports z-score results from PubChem BioAssay.

This assay can be described thus: RPMI8226 myeloma cell viability, profiling panel, resazurin fluorescence, basal, 24 h, PK04 Diversity Set (AID 1180).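 Also: RPMI8826 multiple myeloma cell line at 5000 cells per well; test concentration not given here.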 The note with it: higher = more signal. A general note: Resazurin is reduced to fluorescent resorufin, in cell work by metabolically active cells.
`C#CCN1[C@@H](Cc2ccc(O)cc2)C(=O)O[C@H](Cc2ccccc2)[C@@H]1/C=C/C1CC1` showed a z-score of -1.21.

Take `CCCCCCCCCCC(O)C1C=CC2C(=O)NC(=O)C2N1Nc1ccc(Cl)cc1Cl` (stereo not given): the z-score is -1.51. In turn, `O=C(NCc1ccccc1)[C@@H]1c2ccccc2C(=O)N(C2Cc3ccccc3C2)[C@H]1c1ccc(CO)cc1` came in with a z-score of 0.12. Take `CN(C)CCCCCCNC(=O)[C@@H]1C[C@@H]2C(=O)N3CCC[C@H]3C(=O)N2[C@@H]1c1ccc(O)cc1`: the z-score is -0.198. The same measure for `N#Cc1ccc(C(O)C2C=CC3C(=O)N(c4ccccc4)C(=O)C3N2Nc2ccccc2F)cc1` (stereo not given): 0.148. In the case of `COc1ccc([Si](C)(C)[C@@H]2[C@@H](CC(=O)N3Cc4ccccc4C[C@H]3CO)O[C@]3(C(=O)N(Cc4cccc(N5CCC5=O)c4)c4ccccc43)[C@H]2C)cc1`, the z-score is -0.828. In turn, `CS(=O)(=O)CCOC(=O)C1=CC(CCCO)=CC(C2CC2)N(Cc2cc3c(cc2Br)OCO3)C=C1C(=O)OCCS(C)(=O)=O` (stereo not given) showed a z-score of -0.0822. In turn, `NC(=O)N1C(=O)C2C(C1=O)C1C=C(CCCO)C2C(C2CC2)N1Cc1cc2c(cc1Br)OCO2` (stereo not given) gave a z-score of -0.46.

As to `O=C1OCCC=C[C@H]2OC34C=CCN(CCN5CCOCC5)C(=O)[C@H]3N(CCCCCO)C(=O)[C@@H]4C12` (stereo not given in full), the z-score stood at 0.571. Consider `CC(CO)N1C(=O)[C@@H]2C3C(=O)OCCC/C=C\[C@H]3OC23C=CCN(CCN2CCOCC2)C(=O)[C@@H]13` (stereo not given in full), for which the z-score was -0.784. Consider `CCCCCCc1nc(-c2ccc(-c3ccc(Cl)c(Cl)c3)o2)c(C)c2c1[Si](C(C)C)(C(C)C)OC2`, for which the z-score is -1.42. `CCOc1cc(C(O)C2C=CC3C(=O)N(c4ccccc4)C(=O)C3N2Nc2ccc(C(C)C)cc2)ccc1O` (stereo not given) displayed a z-score of -1.3. Regarding `CCOC(=O)C1=C[C@@H](C(C)C)N(S(=O)(=O)c2ccc(C)cc2)[C@H]1c1ccccc1F`, the z-score is -0.807. Under `COc1cc2c(cc1O)C(c1cccs1)N(Cc1cccc(OC(F)(F)F)c1)CC2` (stereo not given) stands -1.93.

The compound `C=CCN1C(=O)[C@]2(Cc3ccccc3)N=C(c3ccc(OCCCO)cc3)O[C@@H]2c2ccccc21` gave a z-score of -5.39. The same measure for `COc1ccc([Si](C)(C)[C@@H]2[C@@H](CCn3cc(CCO)nn3)O[C@]3(C(=O)N(Cc4cccc(N5C(=O)c6cccc7cccc5c67)c4)c4ccccc43)[C@H]2C)cc1`: -6.09. Under `C=CCN(Cc1ccccc1)C(=O)C(c1cccs1)N(C(=O)/C=C\C(=O)O)c1ccc(CCOCCO)cc1` (stereo not given) stands 0.424; under `COC(=O)c1c2oc(c1C(=O)OC)C(=O)NC1(CCCCC1)c1cn(nn1)C[C@H](Cc1ccccc1)NC(=O)N[C@H](CO)CC2`, 0.456; under `CC(=O)NCCCC[C@@H]1NC(=O)[C@H]2C[C@@H](C(=O)NCCCCCNC(=O)CS)[C@@H](c3ccc(O)cc3)N2C1=O`, -0.213. Under `COCCCNC(=O)[C@@]1(CCS(=O)(=O)c2ccccc2)N=C(c2ccc(OCCCO)cc2)O[C@H]1c1ccccc1N=[N+]=[N-]` stands -0.264; under `COc1ccc(NN2C(C(O)c3ccc(N(C)C)cc3)C=CC3C(=O)N(C4CCCCC4)C(=O)C32)cc1` (stereo not given), -1; under `[N-]=[N+]=NCc1ccccc1[C@@H]1OC(c2ccc(OCCCO)cc2)=N[C@]1(CCS(=O)(=O)c1ccccc1)C(=O)N1CCCCC1`, -0.808. `COC(=O)C[C@H]1O[C@@H](CCc2ccccc2)[C@@H](C)[C@@H]1[Si](C)(C)c1ccc(OC)cc1` showed a z-score of -0.206. `CN1C(=O)C2C=CC(C(O)c3ccccc3)N(N3CCCCC3)C2C1=O` (stereo not given) registered a z-score of -1.56. Consider `COC(=O)[C@@]1(Cc2ccc(OC)cc2)[C@H]2c3cc(C(=O)N4CCCC4)n(CCSCCO)c3C[C@H]2CN1C(=O)c1ccccc1`, for which the z-score was -1.3.

`COC(=O)c1c(CC[C@@H](CO)NC(=O)NCCc2c[nH]c3ccccc23)oc(C(=O)Cc2ccccc2)c1C(=O)OC` returned a z-score of 0.861.

For the compound `O[C@@H](Cc1ccccc1)[C@@H](/C=C/C1CC1)NCc1cccc(Cl)c1`, the z-score is -1.18.

In turn, `CN1CCC(CCCO)=CC1c1cccs1` (stereo not given) showed a z-score of -0.707. For `CO[C@H]1O[C@H](CO)[C@@H](OC(=O)Nc2ccc(Br)cc2)[C@@H]2OC(=O)[C@H](Cc3cccc(Br)c3)C/C=C/C[C@@H](Cc3cccc(Br)c3)C(=O)O[C@@H]12`, the z-score was -1.45. In turn, `COCC(=C=CC[C@@H](O)c1ccc(OCCO)cc1)C[C@@H](O)c1ccccn1` displayed a z-score of -0.104. In turn, `COC(=O)[C@@]1(Cc2ccc(OC)cc2)[C@H]2c3cc(C(=O)N(C)C)n(Cc4ccc(C(F)(F)F)nc4)c3C[C@H]2CN1C(=O)c1ccccc1` came in with a z-score of 0.27. For the compound `COCCCNC(=O)[C@@H]1c2ccccc2C(=O)N(Cc2ccccc2OC)[C@H]1c1ccc(CO)cc1`, the z-score worked out at 1.14.

As to `O=C1O[C@@H](c2ccccc2)[C@@H](c2ccccc2)N2[C@@H](c3ccc(OCCO)cc3)[C@]3(C(=O)Nc4ccc(C#CCCO)cc43)[C@@H](C(=O)NC[C@H](O)c3ccccc3)[C@H]12`, the z-score is 0.671.

On to `O=C(O)[C@H]1C[C@H]2C(=O)N3CCC[C@H]3C(=O)N2[C@H]1c1ccc(O)cc1`, for which the z-score came to 1.07.

Compound `[N-]=[N+]=NCc1ccccc1C[C@@]1(C(=O)NCC(O)CO)N=C(c2ccc(OCCCO)cc2)O[C@@H]1c1ccccc1` (stereo not given in full) gave a z-score of -0.645.
